Among the data in PubChem BioAssay (NCI) are growth values, retold here.

Among the test systems are NCI-H23 lung; NCI-H226 lung; NCI-H322M lung; HOP-62 NSCLC; NCI-H460 lung; HOP-92 NSCLC; NCI-H522 lung; A549/ATCC NSCLC; 786-0 renal; COLO 205 colon; DU-145 prostate; K-562 leukemia; MALME-3M melanoma; MDA-MB-231 breast; SF-268 CNS; SF-295 CNS; SF-539 CNS; UACC-257 melanoma; M14 melanoma; RXF 393 renal.
What all share (assay): NCI-60 one-dose screen, 48 h (100 = growth as untreated, 0 = no growth, -100 = all killed)
What all share (settings): 10 µM unless noted

About 83,000 compounds went through this panel and 20% of them were active in at least one assay; those are over-represented in the sample as a whole.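 How to read the values: 0–100, growth inhibition (40 = 60% inhibited); 0, no net growth; -100 to 0, cell death (-40 = 40% of starting cells died; -100 = all dead).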 A number with no mark means an inactive call. Active and inactive are the calls of the source. How the source made its calls: active means growth percent below 10; inactive means the rest.

Regarding `O=C(O)CC1=CCCCC1`, the growth with NCI-H23 lung was 98.9%; with NCI-H226 lung, 103%; in the assay with NCI-H322M lung, 98.7%; in the assay on HOP-62 NSCLC, 98.3%; with NCI-H460 lung, 106%; with HOP-92 NSCLC it was 82.8%. For the same compound, the growth was 101% in the assay on NCI-H522 lung; 98.5% with A549/ATCC NSCLC; 95.2% with 786-0 renal; 108% in the assay on COLO 205 colon; 102% with DU-145 prostate; 102% in the assay on K-562 leukemia. The growth was 90.8% with MALME-3M melanoma; 98% in the assay on MDA-MB-231 breast; 93.4% in the assay with SF-268 CNS; 95.2% in the assay on SF-295 CNS; 98.4% in the assay on SF-539 CNS; 100% in the assay with UACC-257 melanoma. Also, in the assay with M14 melanoma, the growth was 95.8%.
`Cc1ccnc(Nc2nc3ccccc3[nH]2)n1`: the growth in the assay with NCI-H23 lung is 104%; in the assay on NCI-H226 lung, 108%; with NCI-H322M lung, 103%; in the assay on HOP-62 NSCLC, 97.4%; in the assay on NCI-H460 lung, 100%; in the assay with HOP-92 NSCLC, 99.5%. Further, the growth in the assay with NCI-H522 lung is 103%; in the assay with A549/ATCC NSCLC it was 108%; in the assay with 786-0 renal, 94%; with COLO 205 colon it was 113%; in the assay on DU-145 prostate, 123%; in the assay with K-562 leukemia it was 97.8%. Moreover, the growth with MALME-3M melanoma is 104%; with MDA-MB-231 breast it was 109%; with RXF 393 renal, 116%; with SF-295 CNS it was 102%; with SF-539 CNS it was 98%; in the assay on UACC-257 melanoma it was 105%. For the same compound, the growth in the assay on M14 melanoma is 97%.
For `CC(C)NC(=O)OCc1c(COC(=O)NC(C)C)c(-c2ccc(Cl)cc2)n2c1CCC2`, the growth in the assay on NCI-H23 lung is 36.5%; with NCI-H226 lung, 63%; with NCI-H322M lung, 62.8%; in the assay with HOP-62 NSCLC, 46.4%; in the assay on NCI-H460 lung, 24.6%; with HOP-92 NSCLC, 26.2%. Further, the growth in the assay on NCI-H522 lung is 51.2%; in the assay on A549/ATCC NSCLC, 66.5%; in the assay on 786-0 renal, 36.4%; in the assay on COLO 205 colon it was 57.2%; in the assay with DU-145 prostate, 15%; in the assay on K-562 leukemia it was 58.4%. In addition, the growth in the assay with MALME-3M melanoma was 59.3%; in the assay with MDA-MB-231 breast it was 65.8%; in the assay on SF-268 CNS it was 31%; in the assay with SF-295 CNS it was 20.8%; with SF-539 CNS it was 16.3%; in the assay on UACC-257 melanoma, 88.8%. The growth with M14 melanoma was 33.2%.
As for `O=C(NC1CCCCC1)c1ccc(Cl)cc1`, the growth in the assay on NCI-H23 lung is 95.7%; in the assay on NCI-H226 lung, 92.5%; in the assay on NCI-H322M lung, 98.1%; in the assay on HOP-62 NSCLC, 92.8%; in the assay with NCI-H460 lung, 101%; in the assay on HOP-92 NSCLC, 95%. The growth in the assay on NCI-H522 lung was 96.2%; in the assay on A549/ATCC NSCLC, 99.9%; in the assay on 786-0 renal, 103%; in the assay on COLO 205 colon, 109%; with DU-145 prostate it was 103%; in the assay on K-562 leukemia, 96.5%. For the same compound, the growth in the assay on MALME-3M melanoma is 106%; with MDA-MB-231 breast, 113%; with SF-268 CNS it was 97.1%; in the assay on SF-295 CNS, 105%; in the assay on SF-539 CNS, 104%; in the assay on UACC-257 melanoma it was 105%. Also, the growth in the assay with M14 melanoma is 105%.
In the case of `COc1cc2c(c(OC)c1OC)-c1ccc(SC)c(=O)cc1[C@@H](NC1OC(CO)C(O)C(O)C1O)CC2` (stereo partly specified), the growth in the assay with NCI-H23 lung was 29.9%; in the assay with NCI-H226 lung, 43.4%; in the assay on NCI-H322M lung it was 33%; in the assay with HOP-62 NSCLC it was 25.9%; in the assay with NCI-H460 lung it was 3.13% (active); with HOP-92 NSCLC it was 77.9%. Further, the growth with NCI-H522 lung is -16.8% (active); in the assay with A549/ATCC NSCLC, 10.4%; in the assay on 786-0 renal, 19.8%; in the assay on COLO 205 colon it was -61.5% (active); in the assay on DU-145 prostate, 6.12% (active); in the assay with K-562 leukemia, 4.19% (active). The growth was 54.6% with MALME-3M melanoma; 7.41% (active) with MDA-MB-231 breast; 22.7% with SF-268 CNS; -35.8% (active) in the assay on SF-295 CNS; 1.24% (active) in the assay with SF-539 CNS; 50.5% in the assay with UACC-257 melanoma. For the same compound, in the assay on M14 melanoma, the growth is 11.3%.
Take `NS(=O)(=O)c1cc(=O)[nH]c(=O)[nH]1`: the growth is 114% in the assay on NCI-H23 lung; 109% with NCI-H226 lung; 93.7% in the assay with NCI-H322M lung; 107% in the assay with HOP-62 NSCLC; 111% with NCI-H460 lung; 172% in the assay with HOP-92 NSCLC. The growth in the assay with NCI-H522 lung was 74.5%; with A549/ATCC NSCLC it was 115%; with 786-0 renal, 105%; with COLO 205 colon, 117%; in the assay on DU-145 prostate it was 114%; in the assay on K-562 leukemia, 131%. Further, the growth in the assay on MALME-3M melanoma was 90.7%; in the assay on MDA-MB-231 breast, 115%; in the assay on SF-268 CNS, 110%; with SF-295 CNS, 109%; in the assay on SF-539 CNS it was 111%; with UACC-257 melanoma, 113%. Moreover, in the assay with M14 melanoma, the growth was 102%.
In the case of `CCOC(=O)c1ccc(Nc2sc(C(=O)c3ccc(Br)cc3)c(N)c2C#N)cc1`, the growth was 45.4% in the assay on NCI-H23 lung; 56% in the assay on NCI-H226 lung; 37.9% in the assay on NCI-H322M lung; 24% in the assay with HOP-62 NSCLC; 13.1% in the assay with NCI-H460 lung; 40.1% in the assay with HOP-92 NSCLC. Moreover, the growth is 8.98% (active) with NCI-H522 lung; 30.7% in the assay on A549/ATCC NSCLC; 22.8% in the assay with 786-0 renal; 11.4% with COLO 205 colon; 10.8% with DU-145 prostate; 12.9% with K-562 leukemia. Also, the growth was 31.8% with MALME-3M melanoma; 52.9% in the assay on MDA-MB-231 breast; 33.5% in the assay with SF-268 CNS; -11.1% (active) in the assay with SF-295 CNS; -1.74% (active) in the assay on SF-539 CNS; 38.2% with UACC-257 melanoma. Further, the growth in the assay with M14 melanoma was 29.4%.
Consider `O=C(CC(CC(=O)c1ccccc1)c1ccccn1)c1ccccc1`, for which the growth in the assay on NCI-H23 lung was 92.9%; in the assay with NCI-H226 lung, 95.7%; in the assay with NCI-H322M lung it was 102%; in the assay with HOP-62 NSCLC, 105%; with NCI-H460 lung, 102%; in the assay with HOP-92 NSCLC, 94.7%. Moreover, the growth is 95.1% with NCI-H522 lung; 98.5% in the assay on A549/ATCC NSCLC; 113% with 786-0 renal; 101% in the assay on COLO 205 colon; 110% in the assay with DU-145 prostate; 92.6% with K-562 leukemia. In addition, the growth in the assay with MALME-3M melanoma is 91.5%; with MDA-MB-231 breast, 92.7%; in the assay with RXF 393 renal it was 111%; with SF-268 CNS, 105%; in the assay with SF-539 CNS, 106%; in the assay with UACC-257 melanoma it was 105%. The growth in the assay with M14 melanoma was 103%.
In the case of `Cc1cccnc1NC1OC(=O)c2ccccc21` (stereo unspecified), the growth in the assay on NCI-H23 lung is 100%; with NCI-H226 lung, 98.6%; with NCI-H322M lung, 96.2%; with HOP-62 NSCLC, 99.7%; in the assay on NCI-H460 lung it was 105%; in the assay with HOP-92 NSCLC it was 119%. Besides, the growth is 88.6% in the assay with NCI-H522 lung; 96.2% in the assay on A549/ATCC NSCLC; 99.6% in the assay on 786-0 renal; 101% with COLO 205 colon; 102% in the assay with DU-145 prostate; 101% in the assay on K-562 leukemia. Besides, the growth in the assay with MALME-3M melanoma was 93.7%; in the assay on MDA-MB-231 breast, 115%; in the assay on RXF 393 renal, 118%; in the assay on SF-268 CNS it was 124%; in the assay on SF-539 CNS it was 109%; with UACC-257 melanoma, 100%. The growth in the assay with M14 melanoma is 95.7%.
